This is part of a sample that, as a whole, favours compounds with a hit. Of some 83,000 tested, about 20% had one in any assay.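 96-well plates, one dose, 48 hours. Percent growth reported; active if below 10.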 Unmarked numbers belong to inactive results. Active and inactive are the calls of the source.

Among the data in PubChem BioAssay (NCI) are growth values, retold here.

What all share (test): NCI-60 one-dose screen, 48 h (100 = growth as untreated, 0 = no growth, -100 = all killed)
Conditions in all cases: 10 µM unless noted

Assay [1] relates to T-47D breast.
Assay [2] has as its system BT-549 breast.
The subject of assay [3] is MDA-MB-435 melanoma.
For assay [4], the system named is SW-620 colon.
Assay [5] has as its system HCT-116 colon.
Assay [6] concerns KM12 colon.
Assay [7] concerns MCF7 breast.
Assay [8] relates to HCC-2998 colon.

As to `C=CCN=c1sc2c(n1NC(=O)c1cc3ccc1CCc1ccc(cc1)CC3)C(=O)c1ccccc1C2=O`, the growth in assay [1] was -3.21% (active); in assay [2], -99.1% (active); in assay [3] it was -93.5% (active); in assay [4], -59.7% (active); in assay [5], -32.4% (active); in assay [6] it was 6.04% (active).
Take `CNc1nnc2n(-c3ccccc3)c(=O)c3cnn(-c4ccccc4)c3n12`: the growth is 37.1% in assay [1]; 74% in assay [2]; 105% in assay [4]; 86.7% in assay [7]; 77.7% in assay [5]; 112% in assay [8]. Moreover, the growth in assay [6] is 87.4%.
Turning to `CSc1nc(N)c(NS(=O)(=O)c2ccc(C(C)=O)cc2)c(=O)[nH]1`, the growth in assay [1] was 102%; in assay [2], 98.4%; in assay [4] it was 102%; in assay [7], 85.9%; in assay [5], 92.7%; in assay [8], 112%. Besides, the growth in assay [6] was 103%.
On to `CSc1nnc(-c2cc3c([nH]c4ccccc43)c(-c3cccc(O)c3)n2)n1-c1ccccc1`, for which the growth is 44.9% in assay [1]; 37.6% in assay [2]; 31.3% in assay [4]; 13.2% in assay [7]; 18.3% in assay [5]; 67.3% in assay [8]. For the same molecule, in assay [6], the growth is 21.6%.
`CCC(C(=O)[C@@H](C)[C@@H](O)[C@H](C)[C@@H]1O[C@@H]([C@@H](CC)C(=O)ONC(=O)c2ccccc2)CC[C@@H]1C)[C@H]1O[C@]2(C=CC(=O)[C@]3(CC[C@@](C)([C@H]4CC[C@](O)(CC)[C@H](C)O4)O3)O2)[C@H](C)C[C@@H]1C` (some centres not stated): the growth in assay [1] was 21.4%; in assay [2], 6.21% (active); in assay [3], 20.8%; in assay [4], 19.7%; in assay [5], -36.9% (active); in assay [6] it was 16.2%.
Consider `COC(=O)[C@]1(C)CCC[C@]2(C)[C@H]3C[C@H]4C(C(C)C)=C[C@]3(CC[C@H]21)[C@@H]1C(=O)CC[C@H](OCCC#N)[C@@H]14`, for which the growth in assay [1] is 66.4%; in assay [2], 87.5%; in assay [4], 86.4%; in assay [7], 59.5%; in assay [5], 77.6%; in assay [8], 96.4%. In assay [6], the growth is 82%.
Turning to `Cc1cc(=O)n(C(=O)Nc2ccccc2Cl)c2cc(O)ccc12`, the growth in assay [1] was 97.1%; in assay [2], 94.4%; in assay [4], 93.7%; in assay [7] it was 101%; in assay [5] it was 101%; in assay [8], 98.5%. In assay [6], the growth is 98.1%.
On to `Nc1[nH]n2cc(-c3ccccc3)nc2c1N=Nc1ccc(S(N)(=O)=O)cc1`, for which the growth in assay [1] is 42.8%; in assay [3], 28.9%; in assay [4], 26.1%; in assay [7] it was 45.5%; in assay [5] it was 22.6%; in assay [8], 45.5%. Moreover, the growth in assay [6] is 33.3%.
On to `Cc1ccc2c(c1)=C/C(=C\c1cc(-c3ccccc3)oc1O)C(=O)N=2`, for which the growth in assay [1] was 97.7%; in assay [3], 110%; in assay [4], 107%; in assay [7], 89.2%; in assay [5], 93.1%; in assay [8], 115%. Besides, the growth in assay [6] is 100%.
On to `CSc1nc2ccccc2cc1/C=C1/C=C(c2ccccc2)NC1=O`, for which the growth in assay [1] was 79.9%; in assay [3], 3.27% (active); in assay [4], 55.4%; in assay [7] it was 49.8%; in assay [5], 56.8%; in assay [8] it was 93.2%. In addition, in assay [6], the growth was 59.6%.
As to `O=C(Nc1nc(-c2ccc(Cl)cc2)nc2c1sc(=S)n2-c1ccccc1)C(F)(F)F`, the growth in assay [1] was -14.8% (active); in assay [3], 50.6%; in assay [4] it was 34.3%; in assay [7], 57.1%; in assay [5] it was 3.7% (active); in assay [8], 68.4%.
For `CCCCNC(=O)CC1=C(C)/C(=C/c2[nH]c(-c3ccc[nH]3)cc2OC)N=C1C`, the growth is 32.6% in assay [1]; 20.2% in assay [3]; 12.5% in assay [4]; 22.3% in assay [7]; 3.1% (active) in assay [5]; 13.4% in assay [6].
Turning to `Cc1cc(=O)oc2cc(OCc3nn4c(Nc5nc6ccccc6s5)c(-c5ccccc5)nc4s3)ccc12`, the growth in assay [1] was 88.1%; in assay [3], 88.8%; in assay [4] it was 85.3%; in assay [7] it was 84.1%; in assay [5], 85.4%; in assay [8], 98.5%. Besides, the growth in assay [6] was 89.6%.
Take `O=C(/C=C/c1ccco1)Nc1ncc(Cc2cccc(C(F)(F)F)c2)s1`: the growth in assay [1] is 21.5%; in assay [3] it was -49.6% (active); in assay [4], 18.4%; in assay [7], 12.9%; in assay [5] it was 7.05% (active); in assay [8], 12.2%.
`Nc1nc(N)c(-c2ccc(Cl)c(Cl)c2)c(CBr)n1`: the growth in assay [1] is 91.6%; in assay [3] it was 49.8%; in assay [4] it was 42%; in assay [7], 76.7%; in assay [5], 42%; in assay [8], 71.7%.
`COc1ccc(F)cc1/C=C/C(=O)/C=C(/C=C/c1cc(F)ccc1OC)OB(F)F`: the growth is 36.4% in assay [1]; 2.57% (active) in assay [3]; 14.1% in assay [4]; 29.2% in assay [7]; 0.9% (active) in assay [5]; 104% in assay [8]. For the same molecule, the growth in assay [6] is 73.6%.
As for `CC1CCN(CCOc2ccc(CNc3ccc4nc(CCC5CCCCC5)[nH]c4c3)cc2)CC1`, the growth in assay [1] was -32.8% (active); in assay [3] it was -43.4% (active); in assay [4] it was 13.9%; in assay [7], 5.38% (active); in assay [5], 13.7%; in assay [8], -50.5% (active). Further, in assay [6], the growth is 44%.
On to `O=S(=O)(Nc1cc(Cl)ccc1Cl)c1ccc(-c2cnc(C3CC3)o2)cc1`, for which the growth in assay [1] is 28.7%; in assay [3], -12% (active); in assay [4], 21%; in assay [5], 21.5%; in assay [8] it was 67.4%; in assay [6], 24%.
Regarding `COc1ccc(C(O)c2cc3c(N)c(C(=O)Nc4cccc(Br)c4)sc3nc2C)cc1` (configuration not stated), the growth in assay [1] was 53.2%; in assay [4] it was 23.7%; in assay [7], 9.88% (active); in assay [5], 6.39% (active); in assay [8], -33.9% (active); in assay [6] it was 0.956% (active).
With `CN(C)Cc1ccc(O)c(C(=O)O)c1`, the growth in assay [1] was 109%; in assay [3], 107%; in assay [4], 106%; in assay [7], 107%; in assay [5], 109%; in assay [8] it was 109%. For the same molecule, in assay [6], the growth is 108%.
On to `O=C(Nc1ccccc1O)c1ccc(CNC(=O)c2sccc2Nc2ccnc(C(F)(F)F)c2)cc1`, for which the growth is 40.1% in assay [1]; 39.3% in assay [3]; 41.9% in assay [4]; 30.1% in assay [7]; 26.3% in assay [5]; 65.4% in assay [8]. Besides, the growth in assay [6] is 60.9%.
As for `CC(C)(Sc1cc(C(C)(C)C)c(O)c(C(C)(C)C)c1)Sc1cc(C(C)(C)C)c(OC(=O)CCCC(=O)O)c(C(C)(C)C)c1`, the growth in assay [1] was 36.6%; in assay [3], 60.4%; in assay [4], 43.7%; in assay [7] it was 36.2%; in assay [5], 26.5%; in assay [8] it was 50.4%. The growth in assay [6] was 36.7%.
`Cc1ccc(C[P+](c2ccccc2)(c2ccccc2)c2ccccc2)cc1`: the growth in assay [1] was 1.57% (active); in assay [3], 4.92% (active); in assay [4], 10.9%; in assay [5] it was 2.21% (active); in assay [8] it was -26.4% (active); in assay [6] it was -12.9% (active).
